Experiments:
Assay in all cases: DAPPL (digital affinity profiling via proximity ligation, sequencing); 10 mM Tris-HCl pH 7.5, 50 mM NaCl, 1 mM DTT, 4% glycerol, room temperature, 30 min; GST-TFs on glutathione beads, 16-mer random dsDNA library, 0.1% formaldehyde crosslink after washing; high values mean tight binding
Conditions in all cases: protein: recombinant; tags: N-terminal GST; dsDNA, one strand shown
FLI1 = target: T1, FLI1 (Homo sapiens, UniProt Q01543 1-452)
T1 sequence: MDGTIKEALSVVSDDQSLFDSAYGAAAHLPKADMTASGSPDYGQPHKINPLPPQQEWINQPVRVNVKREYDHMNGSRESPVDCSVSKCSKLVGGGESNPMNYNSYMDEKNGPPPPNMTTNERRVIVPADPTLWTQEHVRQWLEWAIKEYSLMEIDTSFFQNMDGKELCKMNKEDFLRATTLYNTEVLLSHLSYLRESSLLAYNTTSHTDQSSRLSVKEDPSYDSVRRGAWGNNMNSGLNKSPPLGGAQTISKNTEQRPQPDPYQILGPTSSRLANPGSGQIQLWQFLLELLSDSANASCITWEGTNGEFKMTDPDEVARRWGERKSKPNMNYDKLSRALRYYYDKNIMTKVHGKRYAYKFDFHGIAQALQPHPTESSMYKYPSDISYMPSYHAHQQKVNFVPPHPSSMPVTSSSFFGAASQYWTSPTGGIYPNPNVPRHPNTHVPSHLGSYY
Outline: (§1)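 Sequencing on an Illumina NextSeq500 followed washing, crosslinking with 0.1% formaldehyde, proximity ligation (BsaI/T4 ligase, 1 h, 37 °C) and PCR amplification of pools that had been incubated for 30 min at room temperature with 200 nmole of a random double-stranded 16-mer DNA library in Tris/NaCl/DTT/glycerol buffer. Each pool held DNA-barcoded human transcription factors, expressed in yeast as GST fusions and captured on glutathione beads, plus a tag-only sample. Binding signal is a hexamer's read frequency for a factor divided by its frequency in the tag-only sample.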

ELK1 = target: T2, ELK1 (Homo sapiens, UniProt P19419 1-428)
T2 sequence: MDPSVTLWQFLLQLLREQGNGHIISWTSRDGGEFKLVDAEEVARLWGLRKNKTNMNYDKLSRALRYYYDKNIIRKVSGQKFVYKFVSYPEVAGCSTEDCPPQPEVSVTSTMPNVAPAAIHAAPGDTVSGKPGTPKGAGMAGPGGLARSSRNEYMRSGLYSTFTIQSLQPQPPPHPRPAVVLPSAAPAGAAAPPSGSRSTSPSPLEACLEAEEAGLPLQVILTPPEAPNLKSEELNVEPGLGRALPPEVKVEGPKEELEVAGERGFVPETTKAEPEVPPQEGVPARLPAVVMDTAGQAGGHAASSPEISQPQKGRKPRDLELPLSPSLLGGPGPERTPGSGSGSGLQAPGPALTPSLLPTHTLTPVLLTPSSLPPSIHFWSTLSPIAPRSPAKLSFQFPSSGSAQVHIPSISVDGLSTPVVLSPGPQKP
Outline: as §1

GABPA = target: T3, GABPA (Homo sapiens, UniProt Q06546 1-454)
T3 sequence: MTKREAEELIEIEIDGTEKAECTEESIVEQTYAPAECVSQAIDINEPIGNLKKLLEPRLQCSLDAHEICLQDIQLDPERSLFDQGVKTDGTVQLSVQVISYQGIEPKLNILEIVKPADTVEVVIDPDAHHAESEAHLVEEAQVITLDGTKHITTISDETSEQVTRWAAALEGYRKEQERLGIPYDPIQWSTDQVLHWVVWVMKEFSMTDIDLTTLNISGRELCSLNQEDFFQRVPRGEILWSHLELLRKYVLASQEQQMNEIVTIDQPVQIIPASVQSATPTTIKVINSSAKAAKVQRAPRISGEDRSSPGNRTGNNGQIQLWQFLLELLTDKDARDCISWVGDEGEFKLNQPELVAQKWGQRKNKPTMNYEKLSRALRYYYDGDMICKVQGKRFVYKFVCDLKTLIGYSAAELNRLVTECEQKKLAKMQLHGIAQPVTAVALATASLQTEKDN
Outline: as §1

ERG = target: T4, ERG (Homo sapiens, UniProt P11308 1-479)
T4 sequence: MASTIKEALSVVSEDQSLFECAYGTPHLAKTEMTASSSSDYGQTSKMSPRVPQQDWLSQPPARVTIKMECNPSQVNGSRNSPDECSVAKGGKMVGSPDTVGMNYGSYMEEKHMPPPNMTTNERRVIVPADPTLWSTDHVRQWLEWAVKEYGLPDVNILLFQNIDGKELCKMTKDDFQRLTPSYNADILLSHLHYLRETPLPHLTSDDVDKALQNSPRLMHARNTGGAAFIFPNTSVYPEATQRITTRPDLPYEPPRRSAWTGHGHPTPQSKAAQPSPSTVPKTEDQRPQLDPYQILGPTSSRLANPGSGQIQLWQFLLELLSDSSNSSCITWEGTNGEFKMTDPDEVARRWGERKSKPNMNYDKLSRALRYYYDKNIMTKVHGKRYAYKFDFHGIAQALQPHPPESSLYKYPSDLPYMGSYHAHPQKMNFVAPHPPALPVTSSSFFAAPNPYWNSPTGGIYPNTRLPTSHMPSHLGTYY
Outline: as §1

ELF1 = ELF1 (Homo sapiens, UniProt P32519 1-619)
Chain of ELF1 (P32519 whole entry): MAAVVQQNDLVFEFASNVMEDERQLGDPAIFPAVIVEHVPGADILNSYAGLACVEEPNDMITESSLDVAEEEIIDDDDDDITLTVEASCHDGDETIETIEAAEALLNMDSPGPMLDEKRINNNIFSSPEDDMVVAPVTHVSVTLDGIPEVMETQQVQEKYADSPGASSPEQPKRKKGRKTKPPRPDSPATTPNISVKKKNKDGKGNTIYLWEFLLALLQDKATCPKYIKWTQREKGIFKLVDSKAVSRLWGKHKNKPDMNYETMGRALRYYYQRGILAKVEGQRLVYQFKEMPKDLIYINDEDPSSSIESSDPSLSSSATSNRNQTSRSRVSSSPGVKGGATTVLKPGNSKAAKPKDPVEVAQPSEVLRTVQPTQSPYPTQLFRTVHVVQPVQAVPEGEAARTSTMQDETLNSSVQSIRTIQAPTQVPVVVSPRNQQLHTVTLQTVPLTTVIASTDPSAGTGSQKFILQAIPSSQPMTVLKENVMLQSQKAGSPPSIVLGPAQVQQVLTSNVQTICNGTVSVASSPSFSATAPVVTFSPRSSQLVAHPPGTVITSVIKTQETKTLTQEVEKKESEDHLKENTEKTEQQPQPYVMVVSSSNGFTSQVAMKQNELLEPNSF
Outline: as §1

EHF = target: T5, EHF (Homo sapiens, UniProt Q9NZC4 1-300)
T5 sequence: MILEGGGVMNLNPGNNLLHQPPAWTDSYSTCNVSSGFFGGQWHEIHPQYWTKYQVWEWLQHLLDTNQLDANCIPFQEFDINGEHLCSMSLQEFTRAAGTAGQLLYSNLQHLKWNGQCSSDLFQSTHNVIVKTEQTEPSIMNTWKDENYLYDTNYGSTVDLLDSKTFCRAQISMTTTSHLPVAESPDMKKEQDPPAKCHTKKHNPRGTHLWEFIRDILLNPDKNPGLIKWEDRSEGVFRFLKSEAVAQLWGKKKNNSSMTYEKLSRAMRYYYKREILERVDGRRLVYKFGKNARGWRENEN
Outline: as §1

SPI1 = SPI1 (Homo sapiens, UniProt P17947 1-270)
Outline: as §1

SPIB = SPIB (Homo sapiens, UniProt Q01892 1-262)
Chain of SPIB (Q01892 whole entry): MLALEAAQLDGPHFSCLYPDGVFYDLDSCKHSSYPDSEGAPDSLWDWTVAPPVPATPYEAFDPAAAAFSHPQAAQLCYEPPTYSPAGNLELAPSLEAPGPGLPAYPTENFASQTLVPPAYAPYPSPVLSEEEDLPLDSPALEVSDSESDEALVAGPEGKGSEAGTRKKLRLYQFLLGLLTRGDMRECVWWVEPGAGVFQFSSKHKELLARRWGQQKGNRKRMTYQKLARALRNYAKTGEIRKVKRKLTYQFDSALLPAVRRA
Outline: as §1

ELK3 = target: T6, ELK3 (Homo sapiens, UniProt P41970 1-407)
T6 sequence: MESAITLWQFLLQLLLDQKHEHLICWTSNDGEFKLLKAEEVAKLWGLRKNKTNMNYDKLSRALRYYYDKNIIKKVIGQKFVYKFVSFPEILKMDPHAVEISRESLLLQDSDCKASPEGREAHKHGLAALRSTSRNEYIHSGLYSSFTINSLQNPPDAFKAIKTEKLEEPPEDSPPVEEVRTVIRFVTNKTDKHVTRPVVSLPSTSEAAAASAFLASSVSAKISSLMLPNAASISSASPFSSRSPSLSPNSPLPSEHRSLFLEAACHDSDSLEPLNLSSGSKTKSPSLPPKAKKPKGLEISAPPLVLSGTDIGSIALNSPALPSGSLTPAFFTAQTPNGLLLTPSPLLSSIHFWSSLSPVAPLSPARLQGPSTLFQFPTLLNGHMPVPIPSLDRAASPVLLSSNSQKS
Outline: as §1

| Sequence | binding signal (FLI1) | binding signal (ELK1) | binding signal (GABPA) | binding signal (ERG) | binding signal (ELF1) | binding signal (EHF) | binding signal (SPI1) | binding signal (SPIB) | binding signal (ELK3) |
| --- | --- | --- | --- | --- | --- | --- | --- | --- | --- |
| CGATTC | 1.31 fold enrichment (6-mer frequency, TF over GST control) | 1.21 fold enrichment (6-mer frequency, TF over GST control) | 1.23 fold enrichment (6-mer frequency, TF over GST control) | 1.12 fold enrichment (6-mer frequency, TF over GST control) | 1.24 fold enrichment (6-mer frequency, TF over GST control) | 1.17 fold enrichment (6-mer frequency, TF over GST control) | 1.2 fold enrichment (6-mer frequency, TF over GST control) | 1.24 fold enrichment (6-mer frequency, TF over GST control) | 1.15 fold enrichment (6-mer frequency, TF over GST control) |
| GTTTCG | 1.28 fold enrichment (6-mer frequency, TF over GST control) | 1.22 fold enrichment (6-mer frequency, TF over GST control) | 1.22 fold enrichment (6-mer frequency, TF over GST control) | 1.25 fold enrichment (6-mer frequency, TF over GST control) | 1.27 fold enrichment (6-mer frequency, TF over GST control) | 1.33 fold enrichment (6-mer frequency, TF over GST control) | 1.25 fold enrichment (6-mer frequency, TF over GST control) | 1.23 fold enrichment (6-mer frequency, TF over GST control) | 1.15 fold enrichment (6-mer frequency, TF over GST control) |
| GTTCTT | 1.19 fold enrichment (6-mer frequency, TF over GST control) | 1.22 fold enrichment (6-mer frequency, TF over GST control) | 1.09 fold enrichment (6-mer frequency, TF over GST control) | 1.19 fold enrichment (6-mer frequency, TF over GST control) | 1.18 fold enrichment (6-mer frequency, TF over GST control) | 1.08 fold enrichment (6-mer frequency, TF over GST control) | 1.09 fold enrichment (6-mer frequency, TF over GST control) | 1.17 fold enrichment (6-mer frequency, TF over GST control) | 1.35 fold enrichment (6-mer frequency, TF over GST control) |
| AATTAG | 1.18 fold enrichment (6-mer frequency, TF over GST control) | 1.09 fold enrichment (6-mer frequency, TF over GST control) | 1.13 fold enrichment (6-mer frequency, TF over GST control) | 1.11 fold enrichment (6-mer frequency, TF over GST control) | 1.12 fold enrichment (6-mer frequency, TF over GST control) | 1.06 fold enrichment (6-mer frequency, TF over GST control) | 1.1 fold enrichment (6-mer frequency, TF over GST control) | 1.11 fold enrichment (6-mer frequency, TF over GST control) | 1.09 fold enrichment (6-mer frequency, TF over GST control) |
| TTTCAG | 1.36 fold enrichment (6-mer frequency, TF over GST control) | 1.19 fold enrichment (6-mer frequency, TF over GST control) | 1.34 fold enrichment (6-mer frequency, TF over GST control) | 1.3 fold enrichment (6-mer frequency, TF over GST control) | 1.31 fold enrichment (6-mer frequency, TF over GST control) | 1.34 fold enrichment (6-mer frequency, TF over GST control) | 1.35 fold enrichment (6-mer frequency, TF over GST control) | 1.24 fold enrichment (6-mer frequency, TF over GST control) | 1.23 fold enrichment (6-mer frequency, TF over GST control) |
| CTCCGA | 1.35 fold enrichment (6-mer frequency, TF over GST control) | 1.42 fold enrichment (6-mer frequency, TF over GST control) | 1.45 fold enrichment (6-mer frequency, TF over GST control) | 1.34 fold enrichment (6-mer frequency, TF over GST control) | 1.37 fold enrichment (6-mer frequency, TF over GST control) | 1.39 fold enrichment (6-mer frequency, TF over GST control) | 1.44 fold enrichment (6-mer frequency, TF over GST control) | 1.52 fold enrichment (6-mer frequency, TF over GST control) | 1.33 fold enrichment (6-mer frequency, TF over GST control) |
| TATTCA | 1.31 fold enrichment (6-mer frequency, TF over GST control) | 1.26 fold enrichment (6-mer frequency, TF over GST control) | 1.23 fold enrichment (6-mer frequency, TF over GST control) | 1.29 fold enrichment (6-mer frequency, TF over GST control) | 1.38 fold enrichment (6-mer frequency, TF over GST control) | 1.32 fold enrichment (6-mer frequency, TF over GST control) | 1.29 fold enrichment (6-mer frequency, TF over GST control) | 1.27 fold enrichment (6-mer frequency, TF over GST control) | 1.35 fold enrichment (6-mer frequency, TF over GST control) |
